Test results as given in PubChem BioAssay (EPA / NIEHS).
Values joined by “and” are separate entries in the source; they are usually repeats but may differ in a detail not shown here. Identical values can stand only once. Records with an inconclusive call do not appear. Some structures have more than one record in an assay (separate samples or runs), and their calls can disagree. Active and inactive are the calls of the source. How the source made its calls, unless noted: active means hit-call score of the fitted dose curve at least 0.9, where 1 is the maximum; inactive means score below 0.9.

How the values were obtained:
[1] = read-out: Macrophage colony-stimulating factor (MCSF), CSF1 (gene 1435); experiment: BSK_LPS_MCSF: BioMAP Diversity Plus: LPS Assay for Macrophage colony-stimulating factor (MCSF) Biomarker Activity (AID 2283083); details: primary human HUVEC with PBMC; actives raise or lower the signal
In short: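 ELISA readout of M-CSF after 24 h compound exposure in a human endothelial/PBMC co-culture. Activity, in either direction, is fitted relative to DMSO vehicle.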

[2] = read-out: Tissue Factor, F3 (gene 2152); experiment: BSK_LPS_TissueFactor: BioMAP Diversity Plus: LPS Assay for Tissue Factor Biomarker Activity (AID 2283084); details: primary human HUVEC with PBMC; actives raise or lower the signal
In short: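 ELISA signal for cell-surface Tissue Factor (CD142) was read 24 h after compound dosing of an LPS-stimulated human endothelial–PBMC primary co-culture. Gain or loss of signal was scored relative to DMSO.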

[3] = read-out: Tumor necrosis factor (Homo sapiens) (UniProt P01375); experiment: BSK_LPS_TNFa: BioMAP Diversity Plus: LPS Assay for Tumour Necrosis Factor alpha (TNFa) Biomarker Activity (AID 2283085); details: primary human HUVEC with PBMC; actives raise or lower the signal
In short: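 Human umbilical vein endothelial cells co-cultured with PBMC were exposed to test chemical and TNFa measured by ELISA 24 h after dosing. Bidirectional curve fitting was done relative to DMSO as negative control and baseline.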

[4] = read-out: Vascular cell adhesion molecule 1 (VCAM1), VCAM1 (gene 7412); experiment: BSK_LPS_VCAM1: BioMAP Diversity Plus: LPS Assay for Vascular cell adhesion molecule 1 (VCAM1) Biomarker Activity (AID 2283086); details: primary human HUVEC with PBMC; actives raise or lower the signal
In short: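 Human umbilical vein endothelial cells co-cultured with peripheral blood mononuclear cells under LPS stimulation were exposed to test chemical for 24 h. VCAM-1 levels were then measured by ELISA, with bidirectional curve fitting relative to DMSO as negative control and baseline.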

CD38, CD38 (gene 952) = experiment: BSK_SAg_CD38: BioMAP Diversity Plus: SAg Assay for CD38 Biomarker Activity (AID 2283087); details: primary human HUVEC with PBMC; actives raise or lower the signal
In short: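 Fluorescence ELISA of cell-surface CD38 served as the read-out, with either increase or decrease fitted against DMSO controls. Cells were a human umbilical vein endothelium plus PBMC co-culture under SEB/TSST-1 stimulation, measured 24 h after dosing.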

CD40, CD40 (gene 958) = experiment: BSK_SAg_CD40: BioMAP Diversity Plus: SAg Assay for CD40 Biomarker Activity (AID 2283088); details: primary human HUVEC with PBMC; actives raise or lower the signal
In short: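 Compounds were dosed onto a human primary endothelial–PBMC co-culture, and after 24 h CD40 was quantified by ELISA using a fluorescence signal. Activity in either direction was fitted relative to DMSO.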

CD69, CD69 (gene 969) = experiment: BSK_SAg_CD69: BioMAP Diversity Plus: SAg Assay for CD69 Biomarker Activity (AID 2283089); details: primary human HUVEC with PBMC; actives raise or lower the signal;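 on AC50: cell surface CD69 protein quantified by ELISA with fluorescence detection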
In short: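 ELISA, fluorescence read-out: CD69 on human umbilical vein endothelial cell + PBMC co-culture, 24 h post-dosing. Gain or loss of signal fitted bidirectionally against DMSO baseline.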

[5] = read-out: Monocyte Chemoattractant Protein-1 (MCP1), CCL2 (gene 6347); experiment: BSK_SAg_MCP1: BioMAP Diversity Plus: SAg Assay for Monocyte Chemoattractant Protein-1 (MCP1) Biomarker Activity (AID 2283090); details: primary human HUVEC with PBMC; actives raise or lower the signal
In short: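 MCP-1 levels in the endothelial–PBMC SAg co-culture were quantified by ELISA at 24 h post-dosing; both increases and decreases versus DMSO scored. Cytotoxicity monitored by SRB total protein in parallel cultures.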

[6] = read-out: E-selectin (Homo sapiens) (UniProt P16581); experiment: BSK_SAg_Eselectin: BioMAP Diversity Plus: SAg Assay for Eselectin Biomarker Activity (AID 2283091); details: primary human HUVEC with PBMC; actives raise or lower the signal
In short: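 Co-culture: HUVEC + PBMC. Dose compound; 24 h. ELISA for E-selectin. Bidirectional fit vs DMSO.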

[7] = read-out: Monokine induced gamma interferon (MIG), CXCL9 (gene 4283); experiment: BSK_SAg_MIG: BioMAP Diversity Plus: SAg Assay for Monokine induced gamma interferon (MIG) Biomarker Activity (AID 2283092); details: primary human HUVEC with PBMC; actives raise or lower the signal
In short: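 ELISA readout of MIG/CXCL9; primary human umbilical vein endothelial cells co-cultured with peripheral blood mononuclear cells; 24 h post-dose; gain/loss fit vs DMSO baseline.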

[8] = read-out: Interleukin-8 (IL8), CXCL8 (gene 3576); experiment: BSK_SAg_IL8: BioMAP Diversity Plus: SAg Assay for Interleukin-8 (IL8) Biomarker Activity (AID 2283094); details: primary human HUVEC with PBMC; actives raise or lower the signal
In short: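 Human umbilical vein endothelial cells co-cultured with peripheral blood mononuclear cells; IL-8 measured by ELISA 24 h after chemical dosing. Bidirectional concentration-response fitting used DMSO as negative control and activity baseline.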

[9] = BSK_SAg_Proliferation: Cell Proliferation Assessment in the BioMAP Diversity Plus: SAg Assay (AID 2283095); details: primary human HUVEC with PBMC;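 further: relative cell number as total protein by SRB absorbance in sub-confluent culture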
In short: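 Human umbilical vein endothelial cells co-cultured with peripheral blood mononuclear cells; total protein measured by sulforhodamine B staining (0.1% SRB after 10% TCA fixation), absorbance at 560 nm, at 96 h. Bidirectional fit against DMSO baseline.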

[10] = BSK_SAg_SRB: Viability Assessment in the BioMAP Diversity Plus: SAg Assay (AID 2283096); details: primary human HUVEC with PBMC;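 further: cells read one day after compound addition; hits may be either gain or loss of signal compared with DMSO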
In short: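 Total protein by sulforhodamine B staining, 24 h after dosing, in HUVEC–PBMC co-culture; DMSO-referenced bidirectional fitting.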

[11] = molecular target: human CYP2D6, CYP2D6 (gene 1565) (UniProt P10635); experiment: NVS_ADME_hCYP2D6: NovaScreen (NVS) CYP450-related Enzyme Activity (ADME) Assay for human CYP2D6 (AID 2283107; active means hit-call score of the fitted dose curve at least 0.9, where 1 is the maximum)
human CYP2D6, CYP2D6 (gene 1565), sequence (P10635 whole entry, looked up): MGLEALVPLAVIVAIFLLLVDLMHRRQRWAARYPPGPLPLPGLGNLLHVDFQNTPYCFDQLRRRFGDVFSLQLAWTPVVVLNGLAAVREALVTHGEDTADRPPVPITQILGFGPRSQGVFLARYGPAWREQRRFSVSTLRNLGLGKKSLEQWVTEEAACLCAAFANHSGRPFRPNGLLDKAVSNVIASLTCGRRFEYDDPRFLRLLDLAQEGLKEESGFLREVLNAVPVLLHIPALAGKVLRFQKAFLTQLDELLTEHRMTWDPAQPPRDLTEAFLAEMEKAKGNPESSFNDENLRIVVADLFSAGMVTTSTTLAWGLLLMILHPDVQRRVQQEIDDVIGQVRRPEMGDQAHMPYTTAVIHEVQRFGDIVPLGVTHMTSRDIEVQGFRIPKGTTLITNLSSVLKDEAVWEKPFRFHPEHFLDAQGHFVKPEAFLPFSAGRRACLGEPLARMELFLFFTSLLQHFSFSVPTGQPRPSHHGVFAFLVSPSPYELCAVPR
In short: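 Insect-cell recombinant enzyme + fluorogenic substrate, cell-free; 1 h incubation; fluorescence intensity readout. Acetonitrile = neg. ctrl/baseline. Single-point 10 uM, duplicate; follow-up concentration series.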

[12] = molecular target: human CYP2A6, CYP2A6 (gene 1548) (UniProt P11509); experiment: NVS_ADME_hCYP2A6: NovaScreen (NVS) CYP450-related Enzyme Activity (ADME) Assay for human CYP2A6 (AID 2283099; active means hit-call score of the fitted dose curve at least 0.9, where 1 is the maximum)
human CYP2A6, CYP2A6 (gene 1548), sequence (P11509 whole entry, looked up): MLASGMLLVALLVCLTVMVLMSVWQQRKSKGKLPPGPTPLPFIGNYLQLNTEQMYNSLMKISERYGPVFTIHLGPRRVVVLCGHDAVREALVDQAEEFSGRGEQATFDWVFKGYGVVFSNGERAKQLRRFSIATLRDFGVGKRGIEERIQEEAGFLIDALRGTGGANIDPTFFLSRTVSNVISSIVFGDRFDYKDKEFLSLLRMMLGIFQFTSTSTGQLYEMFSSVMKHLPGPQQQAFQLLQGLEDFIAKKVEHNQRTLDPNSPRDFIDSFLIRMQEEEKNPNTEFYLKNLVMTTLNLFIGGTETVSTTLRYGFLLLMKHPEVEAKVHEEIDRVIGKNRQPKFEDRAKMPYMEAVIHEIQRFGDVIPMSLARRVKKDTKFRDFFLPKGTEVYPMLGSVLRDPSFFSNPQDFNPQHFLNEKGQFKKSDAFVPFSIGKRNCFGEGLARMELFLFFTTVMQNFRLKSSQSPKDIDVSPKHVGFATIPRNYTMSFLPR
In short: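 Fluorescent substrate turnover by recombinant CYP2A6 (insect cell source), 0.5 h read. Screen: 10 uM, duplicate; threshold hits (e.g. 30% inhibition) → singleton concentration-response, top 20 uM. Positive and negative controls on every plate.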

[13] = molecular target: human CYP1A1, CYP1A1 (gene 1543) (UniProt P04798); experiment: NVS_ADME_hCYP1A1: NovaScreen (NVS) CYP450-related Enzyme Activity (ADME) Assay for human CYP1A1 (AID 2283100; active means hit-call score of the fitted dose curve at least 0.9, where 1 is the maximum)
human CYP1A1, CYP1A1 (gene 1543), sequence (P04798 whole entry, looked up): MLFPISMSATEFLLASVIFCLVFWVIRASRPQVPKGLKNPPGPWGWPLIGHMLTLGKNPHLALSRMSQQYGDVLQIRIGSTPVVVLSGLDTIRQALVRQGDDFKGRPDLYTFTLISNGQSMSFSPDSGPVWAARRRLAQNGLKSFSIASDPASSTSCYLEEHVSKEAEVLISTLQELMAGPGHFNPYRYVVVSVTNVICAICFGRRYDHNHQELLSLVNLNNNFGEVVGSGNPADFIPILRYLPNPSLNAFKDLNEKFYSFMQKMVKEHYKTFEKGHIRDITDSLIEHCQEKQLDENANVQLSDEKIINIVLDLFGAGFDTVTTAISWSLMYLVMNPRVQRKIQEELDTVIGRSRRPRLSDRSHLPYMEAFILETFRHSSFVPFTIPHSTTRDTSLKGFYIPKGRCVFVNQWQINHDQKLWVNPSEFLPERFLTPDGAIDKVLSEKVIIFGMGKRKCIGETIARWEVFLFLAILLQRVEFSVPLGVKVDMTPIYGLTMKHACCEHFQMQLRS
In short: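 Recombinant hCYP1A1 + fluorogenic substrate, cell-free; 1 h; fluorescence read. Single-point 10 uM (duplicate) → concentration series, max 20 uM. Acetonitrile negative control.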

[14] = molecular target: human CYP2B6, CYP2B6 (gene 1555) (UniProt P20813); experiment: NVS_ADME_hCYP2B6: NovaScreen (NVS) CYP450-related Enzyme Activity (ADME) Assay for human CYP2B6 (AID 2283101; active means hit-call score of the fitted dose curve at least 0.9, where 1 is the maximum)
human CYP2B6, CYP2B6 (gene 1555), sequence (P20813 whole entry, looked up): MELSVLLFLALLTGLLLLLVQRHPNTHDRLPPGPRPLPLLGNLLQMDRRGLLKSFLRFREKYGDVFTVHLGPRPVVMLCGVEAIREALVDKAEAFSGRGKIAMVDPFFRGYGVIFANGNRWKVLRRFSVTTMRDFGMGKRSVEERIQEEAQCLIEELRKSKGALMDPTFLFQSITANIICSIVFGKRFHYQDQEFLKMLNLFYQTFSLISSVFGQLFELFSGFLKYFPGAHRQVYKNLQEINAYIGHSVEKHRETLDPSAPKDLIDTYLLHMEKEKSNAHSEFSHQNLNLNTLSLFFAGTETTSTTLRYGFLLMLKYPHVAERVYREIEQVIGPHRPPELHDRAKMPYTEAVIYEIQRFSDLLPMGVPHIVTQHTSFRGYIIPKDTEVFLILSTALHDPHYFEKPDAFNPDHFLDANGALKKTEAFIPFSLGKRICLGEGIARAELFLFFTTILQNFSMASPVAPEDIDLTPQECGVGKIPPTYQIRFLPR
In short: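 Fluorescence-based enzyme activity of recombinant human CYP2B6, measured 1 h post-dose against acetonitrile vehicle baseline. Screened at a single concentration of 10 uM in duplicate before concentration-response follow-up.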

[15] = molecular target: human CYP1A2, CYP1A2 (gene 1544) (UniProt P05177); experiment: NVS_ADME_hCYP1A2: NovaScreen (NVS) CYP450-related Enzyme Activity (ADME) Assay for human CYP1A2 (AID 2283102; active means hit-call score of the fitted dose curve at least 0.9, where 1 is the maximum)
human CYP1A2, CYP1A2 (gene 1544), sequence (P05177 whole entry, looked up): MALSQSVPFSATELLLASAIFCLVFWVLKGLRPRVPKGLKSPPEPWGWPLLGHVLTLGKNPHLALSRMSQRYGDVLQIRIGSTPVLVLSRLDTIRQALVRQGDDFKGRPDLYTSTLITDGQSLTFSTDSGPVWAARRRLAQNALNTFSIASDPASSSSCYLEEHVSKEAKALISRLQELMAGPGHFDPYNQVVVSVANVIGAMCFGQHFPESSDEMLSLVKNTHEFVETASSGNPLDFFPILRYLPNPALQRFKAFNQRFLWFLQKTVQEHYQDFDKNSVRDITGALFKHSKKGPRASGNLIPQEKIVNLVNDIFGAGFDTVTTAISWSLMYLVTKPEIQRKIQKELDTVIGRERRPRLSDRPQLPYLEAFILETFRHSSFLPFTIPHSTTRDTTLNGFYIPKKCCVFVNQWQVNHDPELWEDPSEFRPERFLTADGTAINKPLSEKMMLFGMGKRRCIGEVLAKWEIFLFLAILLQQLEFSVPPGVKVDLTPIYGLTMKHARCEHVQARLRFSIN
In short: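 rec. hCYP1A2 (insect cells), cell-free; fluorogenic substrate; 0.5 h; FI read. Baseline = acetonitrile; signal loss = inhibition. 10 uM duplicate primary → conc. series for actives.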

[16] = molecular target: human CYP19A1, CYP19A1 (gene 1588) (UniProt P11511); experiment: NVS_ADME_hCYP19A1: NovaScreen (NVS) CYP450-related Enzyme Activity (ADME) Assay for human CYP19A1 (AID 2283098; active means hit-call score of the fitted dose curve at least 0.9, where 1 is the maximum)
human CYP19A1, CYP19A1 (gene 1588), sequence (P11511 whole entry, looked up): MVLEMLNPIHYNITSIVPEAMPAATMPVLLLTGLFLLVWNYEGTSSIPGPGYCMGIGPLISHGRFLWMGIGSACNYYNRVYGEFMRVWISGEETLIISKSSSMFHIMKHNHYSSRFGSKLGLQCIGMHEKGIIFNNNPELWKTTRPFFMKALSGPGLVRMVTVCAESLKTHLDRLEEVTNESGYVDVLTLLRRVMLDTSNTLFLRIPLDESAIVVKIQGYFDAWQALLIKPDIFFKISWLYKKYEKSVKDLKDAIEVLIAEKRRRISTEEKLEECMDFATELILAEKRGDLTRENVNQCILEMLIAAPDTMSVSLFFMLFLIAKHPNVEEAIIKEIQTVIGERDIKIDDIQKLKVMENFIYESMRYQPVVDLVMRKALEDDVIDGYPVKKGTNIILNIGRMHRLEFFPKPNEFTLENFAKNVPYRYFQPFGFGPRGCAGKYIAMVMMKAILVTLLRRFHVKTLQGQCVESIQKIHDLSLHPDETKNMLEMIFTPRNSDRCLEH
In short: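 Biochem, cell-free; recombinant enzyme + specific substrate; fluorescence intensity at 0.5 h post-dose; 10 uM duplicate primary, conc. series for actives; acetonitrile = negative control/baseline; positive and negative controls on every plate.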

Measured: AC50

Tumor necrosis factor (Homo sapiens), sequence (P01375 whole entry, looked up): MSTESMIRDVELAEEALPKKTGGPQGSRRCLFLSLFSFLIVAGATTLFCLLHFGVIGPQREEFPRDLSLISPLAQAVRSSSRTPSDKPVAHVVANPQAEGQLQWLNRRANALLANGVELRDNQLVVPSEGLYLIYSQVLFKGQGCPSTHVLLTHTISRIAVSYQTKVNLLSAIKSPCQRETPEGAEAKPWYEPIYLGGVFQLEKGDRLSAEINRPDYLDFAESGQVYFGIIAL
E-selectin (Homo sapiens), sequence (P16581 whole entry, looked up): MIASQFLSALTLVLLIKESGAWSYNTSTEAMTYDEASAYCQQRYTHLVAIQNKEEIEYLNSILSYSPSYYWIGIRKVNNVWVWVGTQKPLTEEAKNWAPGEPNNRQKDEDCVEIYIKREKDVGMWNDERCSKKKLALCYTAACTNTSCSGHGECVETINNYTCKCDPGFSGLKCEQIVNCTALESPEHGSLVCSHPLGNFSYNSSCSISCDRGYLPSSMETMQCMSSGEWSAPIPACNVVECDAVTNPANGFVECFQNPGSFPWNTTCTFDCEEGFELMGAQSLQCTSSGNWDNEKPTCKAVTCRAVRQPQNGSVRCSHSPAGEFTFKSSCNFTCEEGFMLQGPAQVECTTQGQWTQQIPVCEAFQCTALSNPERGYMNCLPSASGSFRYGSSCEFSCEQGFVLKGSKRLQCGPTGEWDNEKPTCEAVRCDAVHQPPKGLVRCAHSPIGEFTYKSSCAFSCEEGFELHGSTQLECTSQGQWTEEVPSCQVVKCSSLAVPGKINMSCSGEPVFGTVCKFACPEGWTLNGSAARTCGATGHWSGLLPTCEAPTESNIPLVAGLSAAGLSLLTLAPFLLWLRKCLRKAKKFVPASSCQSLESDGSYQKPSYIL

CC(C)(C)CC(C)(C)c1ccc(O)c(-n2nc3ccccc3n2)c1
not listed: [11] | [12] | [13] | [14] | [15] | [16]
inactive: all other assays above

CCCCCCCCCCCCCC[N+](C)(C)C
active: [1] 5.39 µM | [2] 5.28 µM | [3] 11 µM | [4] 5.64 µM | CD38, CD38 (gene 952) 3.24 µM | CD40, CD40 (gene 958) 2.15 µM | CD69, CD69 (gene 969) 2.53 µM | [5] 3.66 µM | [6] 3.2 µM | [7] 7.11 µM | [8] 3.2 µM | [9] 0.539 µM | [10] 3.15 µM | [11] 3.64 µM

CC#C[C@]1(O)CC[C@H]2[C@@H]3CCC4=CC(=O)CCC4=C3[C@@H](c3ccc(N(C)C)cc3)C[C@@]21C
inactive: [2] | [3] | [8]
active: [1] 12.1 µM | CD38, CD38 (gene 952) 36.6 µM | CD40, CD40 (gene 958) 31.2 µM | CD69, CD69 (gene 969) 31.9 µM | [5] 31.7 µM | [6] 33.4 µM | [7] 35.5 µM | [9] 36.2 µM | [10] 31.7 µM

CC1=C(/C=C/C(C)=C/C=C/C(C)=C/C(=O)O)C(C)(C)CCC1
active: [1] 4.31 µM | [3] 0.358 µM | [4] 24.3 µM | CD38, CD38 (gene 952) 21.9 µM | CD40, CD40 (gene 958) 20.5 µM | CD69, CD69 (gene 969) 8.54 µM | [6] 6.38 µM | [7] 36.5 µM | [9] 27.5 µM | [13] 1.43 µM
inactive: [2] | [5] | [8] | [10] | [12] | [14] | [15] | [11]

CCCCOCCO
not listed: [11] | [12] | [13] | [14] | [15] | [16]
inactive: all other assays above

c1ccc2cc3c(ccc4ccccc43)cc2c1
active: [2] 0.587 µM
not listed: [11] | [12] | [14] | [15]
inactive: all other assays above

NC(=O)N(O)[C@@H]1C=C[C@H](Oc2cccc(Oc3ccc(F)cc3)c2)C1
active: CD38, CD38 (gene 952) 26.3 µM | [9] 20 µM | [11] 1.16 µM
not listed: [12] | [13] | [14] | [15] | [16]
inactive: all other assays above

Cc1oc(-c2ccccc2)nc1CCOc1ccc(C[C@H](Nc2ccccc2C(=O)c2ccccc2)C(=O)O)cc1
active: [1] 30.6 µM | [2] 31.6 µM | [3] 30.4 µM | [4] 33.1 µM | CD38, CD38 (gene 952) 28.6 µM | CD40, CD40 (gene 958) 30 µM | CD69, CD69 (gene 969) 14.4 µM | [5] 24.1 µM | [6] 31.5 µM | [7] 38.9 µM | [8] 15.8 µM | [9] 19.3 µM | [10] 18.8 µM

c1ccc2c(c1)Cc1ccccc1-2
not listed: [11] | [12] | [13] | [14] | [15] | [16]
inactive: all other assays above

O=c1c(-c2ccc(O)cc2)coc2cc(O)ccc12
active: [2] 26.5 µM | [4] 20 µM | [9] 20 µM
not listed: [11] | [12] | [13] | [14] | [15] | [16]
inactive: all other assays above

O=[N+]([O-])c1ccc(O)cc1
not listed: [13] | [15] | [16]
inactive: all other assays above

CCCCCCCCCCCCCCCS(=O)(=O)Oc1ccccc1
active: [9] 6.39 µM
not listed: [11] | [12] | [13] | [14] | [15] | [16]
inactive: all other assays above

CC(=O)NC1(c2cccc(F)c2)CCN(CC[C@@]2(c3ccc(Cl)c(Cl)c3)CN(c3ccccc3)C(=O)CO2)CC1
active: [4] 16.6 µM | CD38, CD38 (gene 952) 26.7 µM | CD40, CD40 (gene 958) 30.5 µM | CD69, CD69 (gene 969) 25.2 µM | [5] 27.5 µM | [8] 6.76 µM | [10] 24.6 µM | [11] 2.77 µM
not listed: [14] | [15] | [16]
inactive: all other assays above

COCC(C)OCC(C)O (configuration not stated)
not listed: [11] | [12] | [13] | [14] | [15]
inactive: all other assays above

FC(F)(I)C(F)(F)C(F)(F)C(F)(F)C(F)(F)C(F)(F)I
active: [3] 20.2 µM [middle of 5 runs] | [7] 54.9 µM [middle of 5 runs] | [8] 9.66 µM and 45 µM and 41.6 µM | [10] 28.1 µM [middle of 5 runs]
inactive: [8]
